A short description of experiment [1]: Her2 expression decrease, cell viability multiplex – SKBR3 breast tumor cells, AlphaScreen, ATP viability, primary screen (AID 461;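 active = Her2 level under about 52% in both replicate screens, with viability over 70% of control, limit read from the data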;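 as to Her2 level: lower value means less Her2 protein in the cells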;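 as to viability: percent of carrier control wells set as 100% viability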). The conditions noted are these: SKBR3 Her2 protein level, 18-24 h, measured here: SKBR3 viability, ATP luminescence, at 10 µM. For orientation: Alpha assays give light when donor and acceptor beads are brought close together.
Experiment [2] addresses Receptor tyrosine-protein kinase erbB-2 (Homo sapiens) (UniProt P04626). Described as above. The following applies: 18-24 h, at 10 µM, stronger effect = lower value.
A short description of experiment [3]: reduced viability of SK-BR-3 breast cancer cells – cell-based, 24 h, human, pilot screen (AID 572;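 active = viability at or below 10% of carrier control in both of two separate runs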;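 also: compound exposure lasted between 18 and 24 h rather than exactly 24 h; 100% = carrier-treated control wells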). The conditions noted are these: SK-BR-3 viability, CellTiter-Glo luminescence, at 10 µM, stronger effect = lower value.
Experiment [4] in a line: HUVEC growth inhibition – cell-based, human, primary screen (AID 575;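 active = viability at or below 30% in both replicate assays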;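 also: 100% = median of untreated cell wells with 0.1% DMSO on each plate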). The conditions noted are these: HUVEC proliferation, CellTiter-Glo luminescence, 72 h; at 10 µM; stronger effect = lower value. A general note: ATP-based viability assays read luminescence as a measure of living cells.
Experiment [5] in a line: H69AR cell proliferation blockers – human, duplicate replicates, primary screen (AID 580;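 active = viability at or under a set limit in both replicates, limit being median viability minus 3 SD, cut at about 48% in these data, passing the limit was not always enough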;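 also: 100% = mean luminescence of untreated wells and 0% = no signal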). The conditions noted are these: H69AR lung tumor cells viability, ATP luminescence, 72 h; at 10 µM; stronger effect = lower value.
Experiment [6] can be described thus: MRP1 drug-resistance reversers in H69AR cells – cell-based, doxorubicin co-treatment, pilot screen (AID 601). The conditions noted are these: CellTiter-Glo, 72 h, at 10 µM; for differential viability (reversal): stronger effect = higher value.
Experiment [7] can be described thus: yeast transport mutant growth inhibition pilot in 384-well plates, post-Golgi transport modulator project (AID 636; in the data active = inhibition above about 31%). The following applies: absorbance 615 nm, about 18 h, stronger effect = higher value.
A short description of experiment [8]: growth suppression of yeast trafficking mutant, preliminary HTS, modulators of trafficking downstream of Golgi apparatus project, 1536-format plate, OD 615 nm (AID 637; in the data active = inhibition above about 30%). The following applies: yeast transport mutant growth, absorbance 615 nm, 18 h; stronger effect = higher value.
A short description of experiment [9]: S. cerevisiae growth inhibition in permissive medium (OD615), pilot counter-assay for S. cerevisiae lifespan shortening project, permissive growth control (AID 705;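 active = growth inhibition above 25% in both replicates, a cutoff set 3 SD above the mean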). The conditions noted are these: OD615, 24 h, at 10 µM, stronger effect = higher value.
Experiment [10] can be described thus: S. cerevisiae growth inhibition in restrictive medium, OD615, pilot screen, restrictive growth control, yeast lifespan reduction project (AID 706;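 active = growth inhibition above a set limit, 3 SD over mean compound inhibition, in both replicates, cut at about 43% in these data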;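 also: modified DeaD lifespan yeast strain shifted to restrictive glucose medium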). The following applies: OD615, 48 h, at 10 µM, stronger effect = higher value.
The nature of experiment [11]: doxorubicin toxicity protection in MRP-1 cells – H69AR cells, CellTiter-Glo, duplicate, MRP-1 activator project, pilot screen (AID 807;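 active = viability increase at or above a cutoff of the median across tested compounds plus 3 SD, cut at about 8.5% in these data, passing the limit was not always enough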;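 also: compound pretreatment 18-22 h then 72 h combined with doxorubicin; 0% = doxorubicin alone and 100% = vehicle without doxorubicin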). The conditions noted are these: H69AR viability with doxorubicin, CellTiter-Glo luminescence; at 10 µM; stronger effect = higher value.
A short description of experiment [12]: viability of HCT116 without oncogenic beta-catenin – human colon tumor cells, pilot screen (AID 823;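 active = cell viability at or below a set limit in both duplicate runs, the limit being the all-compound median minus 4 SD, cut at about 23% in these data, passing the limit was not always enough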;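 also: 0% = wells killed by 20 µM Hyamine and 100% = untreated DMSO cell wells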). The conditions noted are these: HCT116 beta-catenin knockout viability, CellTiter-Glo, 60 h; at 10 µM; stronger effect = lower value.
The nature of experiment [13]: viability of PTEN-null HCT116 cells – cell-based, HCT116 clonal line, CellTiter-Glo, pilot screen (AID 824;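 active = viability at or below 27.92% in each of two runs, the all-compound median minus 4 SD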;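 also: 0% = 20 µM Hyamine control and 100% = vehicle cell control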). The conditions noted are these: HCT116 PTEN-deleted viability, 60 h, at 10 µM, stronger effect = lower value.
A short description of experiment [14]: RAM pathway blockade in budding yeast – dse1pr::URA3 reporter, 5-FOA selection, pilot screen (AID 869;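 active = inhibition over a set limit, the all-compound mean plus 3 SD, in both replicate runs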;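 also: 0% = DMSO wells with no growth and 100% = 10 µM 1-NA-PP1 with full growth; RAM network block rescues cells from 5-FOA so hits raise OD615 growth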). The conditions noted are these: S. cerevisiae dse1pr::URA3 5-FOA growth, OD615, 2 d; at 10 µM; stronger effect = higher value; strain carries analog-sensitive mutant Cbk1 kinase.
Experiment [15] can be described thus: RAM signaling pathway blockade in yeast – S. cerevisiae, Pdr1DBD-CYC8 efflux-inhibited sensitized strain, primary screen (AID 1298;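 active = RAM network inhibition above 8.4% in each of two replicates, 3 SD over the compound average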;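 also: 0% = DMSO untreated cells without growth and 100% = 10 µM 1-NA-PP1 full growth; higher means more yeast growth rescued from 5-FOA killing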). The conditions noted are these: S. cerevisiae cbk1-as DSE1-URA3 strain, 5-FOA growth OD615, 2 d; at 50 µM; stronger effect = higher value.
Setting [16] is: H69AR cells + 2 uM doxorubicin, measured here: viability with 2 uM doxorubicin, stronger effect = lower value.
Setting [17] is: H69AR cells, compound alone cytotoxicity.

Consider 7 molecules from PubChem BioAssay.

Molecules are shown by their SMILES. Results filed as inconclusive are left out. The source made the active and inactive calls.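 The calls were made as follows, unless noted: active = viability loss from added drug above about 55%, and viability with drug at most 40%, in both replicates (limit read from the data, passing the limit was not always enough); inconclusive = both conditions met in only one replicate; inactive = neither replicate meets both conditions.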

Chain of Receptor tyrosine-protein kinase erbB-2 (Homo sapiens) (P04626 whole entry, looked up): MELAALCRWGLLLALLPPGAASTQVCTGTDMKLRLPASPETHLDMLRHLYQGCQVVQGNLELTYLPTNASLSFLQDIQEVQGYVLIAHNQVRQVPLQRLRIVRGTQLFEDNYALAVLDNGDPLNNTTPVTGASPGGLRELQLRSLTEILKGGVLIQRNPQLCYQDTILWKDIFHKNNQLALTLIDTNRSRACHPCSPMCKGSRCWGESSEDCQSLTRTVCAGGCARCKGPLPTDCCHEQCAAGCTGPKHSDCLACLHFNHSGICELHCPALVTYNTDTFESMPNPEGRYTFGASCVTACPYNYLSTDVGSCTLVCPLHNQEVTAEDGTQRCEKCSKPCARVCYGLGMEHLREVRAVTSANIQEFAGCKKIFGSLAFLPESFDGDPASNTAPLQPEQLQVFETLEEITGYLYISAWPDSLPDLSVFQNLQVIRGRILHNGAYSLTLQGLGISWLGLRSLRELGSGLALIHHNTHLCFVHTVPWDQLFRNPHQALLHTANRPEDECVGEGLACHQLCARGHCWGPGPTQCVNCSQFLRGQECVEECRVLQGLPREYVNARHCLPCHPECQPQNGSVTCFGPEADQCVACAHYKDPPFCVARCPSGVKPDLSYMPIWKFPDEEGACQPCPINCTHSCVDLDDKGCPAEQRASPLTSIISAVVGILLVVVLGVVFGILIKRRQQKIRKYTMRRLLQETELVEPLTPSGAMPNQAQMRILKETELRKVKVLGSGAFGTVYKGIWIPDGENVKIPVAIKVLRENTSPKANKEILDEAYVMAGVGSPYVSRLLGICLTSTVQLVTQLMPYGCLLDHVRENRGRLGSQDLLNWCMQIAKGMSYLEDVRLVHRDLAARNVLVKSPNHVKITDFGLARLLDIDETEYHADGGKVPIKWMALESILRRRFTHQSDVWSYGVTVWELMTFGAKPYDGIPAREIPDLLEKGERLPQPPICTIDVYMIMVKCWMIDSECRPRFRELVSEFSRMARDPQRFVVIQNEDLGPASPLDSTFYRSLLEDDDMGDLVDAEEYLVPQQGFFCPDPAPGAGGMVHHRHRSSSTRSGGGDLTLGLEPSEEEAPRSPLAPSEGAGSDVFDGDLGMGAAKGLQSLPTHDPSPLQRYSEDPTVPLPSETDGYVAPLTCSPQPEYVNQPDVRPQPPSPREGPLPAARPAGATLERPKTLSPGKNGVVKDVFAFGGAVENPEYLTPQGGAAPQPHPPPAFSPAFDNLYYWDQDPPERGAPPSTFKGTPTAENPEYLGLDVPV

As a reminder, the viability is a read-out of living cells in per cent, often relative to untreated cells. As usually defined, the inhibition is the change of the read-out against control, counted positive when it falls. For `CCCc1cc(C(=O)Nc2sc3c(c2C#N)CCC3)no1`, the viability is 86.5% in experiment [1]; 86.5% (inactive) in experiment [3]; 58% (inactive) in experiment [4]; 29.8% (active) in [5]; 55.6% in [6] (setting [16]); 29.8% in experiment [6] (setting [17]). For the same molecule, the viability was 92.2% (inactive) in experiment [12] and 87.1% (inactive) in experiment [13]. The Her2 level in experiment [2] was 77.5% (inactive). In addition, the differential viability (reversal) in experiment [6] (H69AR cells + 2 uM doxorubicin) is -25.9% (inactive). Moreover, the inhibition is -2.05% (inactive) in [7], -4.5% (inactive) in experiment [8] and -0.06% (inactive) in experiment [14]. Further, the values for the growth inhibition in [9] and in [10] were 4.12% (inactive) and 0.215% (inactive), respectively. The viability increase in [11] is -2.05% (inactive). In addition, the RAM network inhibition in [15] is -1.49% (inactive).

As for `CC1=C(C(=O)OCc2ccccc2)C(c2ccco2)n2ncnc2N1` (centres undefined), the viability in [1] is 98.5%; in [3], 98.5% (inactive); in [4] it was 87.1% (inactive); in experiment [5], 112% (inactive); in experiment [6] (setting [16]), 88.7%; in experiment [6] (setting [17]), 112%. For the same molecule, the viability is 92.8% (inactive) in experiment [12] and 89% (inactive) in experiment [13]. In experiment [2], the Her2 level is 95% (inactive). Also, in [6] (H69AR cells + 2 uM doxorubicin), the differential viability (reversal) is 23% (inactive). The figures for the inhibition in experiment [7], in experiment [8] and in [14] were -2.95% (inactive), 2.67% (inactive) and 0.83% (inactive), respectively. Moreover, the figures for the growth inhibition in experiment [9] and in experiment [10] were 3.25% (inactive) and -3.8% (inactive), respectively. The viability increase in experiment [11] is -2.11% (inactive). Also, the RAM network inhibition in [15] was 1.02% (inactive).

`COCCNC(=O)Cn1cc2c(n1)CCCCC2`: the viability in experiment [1] is 93.5%; in experiment [3], 93.5% (inactive); in [4] it was 112% (inactive); in experiment [5], 95.7% (inactive); in experiment [6] (setting [16]), 88.3%; in experiment [6] (setting [17]) it was 95.7%. The values for the viability in experiment [12] and in experiment [13] were 104% (inactive) and 96.5% (inactive), respectively. Besides, the Her2 level in [2] was 101% (inactive). Besides, in experiment [6] (H69AR cells + 2 uM doxorubicin), the differential viability (reversal) was 7.38% (inactive). In addition, the inhibition was -1.41% (inactive) in [7], -1% (inactive) in [8] and 3.16% (inactive) in experiment [14]. Also, the growth inhibition in [9] is -8.06% (inactive); in experiment [10] it was 5.06% (inactive). Moreover, the viability increase in experiment [11] was 0.1% (inactive). For the same molecule, the RAM network inhibition in [15] was 5.21% (inactive).

As to `O=C(NCCN1CCCCCC1)c1ccc(CS(=O)(=O)c2ccc(Br)cc2)o1`, the viability in [1] is 86.5%; in experiment [3] it was 86.5% (inactive); in experiment [4] it was 86.2% (inactive); in [5], 91% (inactive); in [6] (setting [16]), 83.1%; in [6] (setting [17]) it was 91%. Moreover, the viability in experiment [12] was 78% (inactive); in [13], 82.6% (inactive). In addition, the Her2 level in [2] was 104% (inactive). Further, in experiment [6] (H69AR cells + 2 uM doxorubicin), the differential viability (reversal) is 7.95% (inactive). Moreover, the results for the inhibition in experiment [7], in experiment [8] and in experiment [14] were 0.8% (inactive), 2.5% (inactive) and -0.1% (inactive), respectively. Further, the values for the growth inhibition in [9] and in experiment [10] were -6.86% (inactive) and -14.6% (inactive), respectively. For the same molecule, in experiment [11], the viability increase is -3.11% (inactive). The RAM network inhibition in experiment [15] is 4.63% (inactive).

As to `COCCn1cc(C(=O)c2ccccc2OCC(=O)Nc2cc(C)on2)cc(C#N)c1=O`, the viability in [1] was 82.5%; in experiment [3], 82.5% (inactive); in [4], 89% (inactive); in experiment [5], 108% (inactive); in [6] (setting [16]), 102%; in [6] (setting [17]) it was 108%. Further, the viability in [12] was 92.9% (inactive); in experiment [13], 99.5% (inactive). Also, in [2], the Her2 level is 115% (inactive). Also, in experiment [6] (H69AR cells + 2 uM doxorubicin), the differential viability (reversal) is 6.63% (inactive). The values for the inhibition in [7], in [8] and in experiment [14] were -2.76% (inactive), -1.17% (inactive) and 1.68% (inactive), respectively. For the same molecule, the growth inhibition was -25.8% (inactive) in [9] and -14% (inactive) in [10]. Also, the viability increase in [11] is -0.5% (inactive). For the same molecule, in experiment [15], the RAM network inhibition is 3.2% (inactive).

With `CCN(CC)C(=O)COc1ccc2oc(C)c(C(=O)OC(C)C)c2c1`, the viability in [1] is 83%; in [3], 83% (inactive); in [4], 91.4% (inactive); in experiment [5], 74.1% (inactive); in [6] (setting [16]), 78.8%; in experiment [6] (setting [17]), 74.1%. Also, the viability is 84.2% (inactive) in experiment [12] and 84.8% (inactive) in experiment [13]. Moreover, in [2], the Her2 level is 104% (inactive). Further, the differential viability (reversal) in experiment [6] (H69AR cells + 2 uM doxorubicin) is -4.69% (inactive). Further, the inhibition in experiment [7] was -1.69% (inactive); in experiment [8] it was -6% (inactive); in experiment [14], 1.08% (inactive). Besides, the growth inhibition in experiment [9] was -11.4% (inactive); in experiment [10] it was -9.19% (inactive). The viability increase in [11] was -6.09% (inactive). In addition, the RAM network inhibition in experiment [15] was 7.42% (inactive).

In the case of `O=C(O)C1CC=CCC1C(=O)Nc1cccc(F)c1` (centres undefined), the viability in experiment [1] was 94%; in experiment [3] it was 94% (inactive); in [4] it was 88.1% (inactive); in experiment [5], 87.1% (inactive); in experiment [6] (setting [16]), 88.3%; in [6] (setting [17]), 87.1%. In addition, the viability is 102% (inactive) in [12] and 100% (inactive) in experiment [13]. In [2], the Her2 level was 94% (inactive). Moreover, the differential viability (reversal) in [6] (H69AR cells + 2 uM doxorubicin) is -1.18% (inactive). In addition, the inhibition in [7] is -2.99% (inactive); in experiment [8] it was -5.17% (inactive); in experiment [14], 1.86% (inactive). Further, the values for the growth inhibition in experiment [9] and in [10] were -1.99% (inactive) and -0.35% (inactive), respectively. For the same molecule, the viability increase in experiment [11] is -0.78% (inactive). For the same molecule, in experiment [15], the RAM network inhibition is 1.15% (inactive).
